# Screening results: PubChem, The Scripps Research Institute Molecular Screening Center
# Rows were chosen to be rich in hits. Some 3.4% of all compounds tested hit in one or more screens of this group.
# PAFAH1B3 inh: PAFAH1B3 enzyme inhibitors, primary screen, biochemical, fluorescence polarization, human; recombinant PAFAH1B3, FP-rhodamine probe; inhibition, % at 3.39 µM; hit rate 0.28% among 340,000;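 active means inhibition above the screen-wide average of all tested compounds plus 3 SD, cut at about 25% in these data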
# PP5 inh: PP5 phosphatase inhibitors, primary screen, biochemical, fluorescence; Serine/threonine-protein phosphatase 5 (Homo sapiens), P53041; purified PP5c, OMFP substrate fluorescence; inhibition, % at 6.7 µM; hit rate 0.18% among 320,000; AID 1987, 2009;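 active means inhibition above the campaign's mean inhibition across all tested compounds plus 3 SD, cut at about 9.5% in these data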
# PAFAH1B2 FP inh: PAFAH1B2 enzyme inhibitors, primary screen, biochemical, fluorescence polarization, human. Platelet-activating factor acetylhydrolase IB subunit alpha2 (Homo sapiens), P68402. recombinant PAFAH1B2, FP-rhodamine activity probe. inhibition, % at 3.39 µM. hit rate 1.2% among 340,000. AID 492953, 2010;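 active means inhibition above the mean of all tested compounds plus 3 SD, cut at about 24% in these data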
# Target sequence (P68402 whole entry, looked up): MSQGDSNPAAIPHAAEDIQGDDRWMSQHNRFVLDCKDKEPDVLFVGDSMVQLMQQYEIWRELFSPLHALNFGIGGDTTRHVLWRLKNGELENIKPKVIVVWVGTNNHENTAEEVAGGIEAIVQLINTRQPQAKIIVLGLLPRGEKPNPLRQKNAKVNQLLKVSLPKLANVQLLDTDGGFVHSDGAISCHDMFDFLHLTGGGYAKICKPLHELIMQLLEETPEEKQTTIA
# PAFAH2 inh: PAFAH2 enzyme inhibitors, primary screen, biochemical, fluorescence polarization, human; Platelet-activating factor acetylhydrolase 2, cytoplasmic (Homo sapiens), Q99487; hit rate 0.99% among 340,000; AID 492956, 2010; inhibition, % at 3.39 µM; recombinant PAFAH2, FP-rhodamine activity probe;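 active means inhibition above the mean over all tested compounds plus 3 SD, cut at about 30% in these data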;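 further: inhibitors block probe labeling of enzyme so polarization drops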
# PP1 counter: PP1-alpha phosphatase inhibitors, primary screen, counter-screen for PP5 inhibitor project, biochemical, fluorescence, OMFP substrate, single point. purified PP1alpha. hit rate 0.9% among 320,000. inhibition, % at 6.7 µM. Serine/threonine-protein phosphatase PP1-alpha catalytic subunit (Homo sapiens), P62136;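 active means inhibition above the mean inhibition of all tested compounds plus 3 SD, computed separately for each screening campaign, cut at about 15% in these data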
# Target sequence (P62136 whole entry, looked up): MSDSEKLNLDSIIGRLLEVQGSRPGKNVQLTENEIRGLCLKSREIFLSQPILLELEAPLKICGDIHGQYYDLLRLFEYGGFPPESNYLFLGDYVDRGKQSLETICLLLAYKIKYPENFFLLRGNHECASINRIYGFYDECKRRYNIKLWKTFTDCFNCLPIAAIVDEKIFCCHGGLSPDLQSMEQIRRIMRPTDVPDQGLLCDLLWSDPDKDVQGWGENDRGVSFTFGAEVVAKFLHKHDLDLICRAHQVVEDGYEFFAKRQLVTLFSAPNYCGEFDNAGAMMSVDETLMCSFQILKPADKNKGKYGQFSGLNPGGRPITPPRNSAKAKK
# pPAFAH inh: pPAFAH enzyme inhibitors, primary screen, biochemical, fluorescence polarization, human | Platelet-activating factor acetylhydrolase (Homo sapiens), Q13093 | recombinant pPAFAH, FP-rhodamine probe fluorescence polarization | inhibition, % at 3.39 µM | hit rate 1.5% among 330,000 | AID 463082, 2010;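 active means inhibition above the mean inhibition across the screen plus 3 SD, cut at about 25% in these data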;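 further: inhibitors block binding of the rhodamine activity-based probe so polarization drops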
# PP1 confirm: PP1 phosphatase inhibitors, confirmation, biochemical, fluorescence, OMFP substrate, triplicate; hit rate 52% among 1,900; shares compounds with PP1 counter; AID 2358, 2010; inhibition, % at 6.7 µM; purified PP1alpha;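 active means mean PP1 inhibition above a set limit taken from the earlier primary screen, cut at about 15% in these data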
# PP5 inh counter: PP5 phosphatase inhibition by PP1 hits, confirmation, counter-screen for PP1 inhibitor project, biochemical, fluorescence, triplicate | purified PP5c, OMFP fluorescence | shares compounds with PP1 counter | hit rate 4% among 1,900 | AID 2360, 2010 | inhibition, % at 6.7 µM;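 active means mean PP5 inhibition over triplicate wells above about 9.5% taken from the earlier PP1 screen, limit read from the data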
# Hits are given with their value; - = inactive; . = no result given.
SMILES,PAFAH1B3 inh,PP5 inh,PAFAH1B2 FP inh,PAFAH2 inh,PP1 counter,pPAFAH inh,PP1 confirm,PP5 inh counter
Cc1ccc(C(=O)Nc2nc(-c3ccccn3)cs2)s1,-,-,-,-,34,-,32,-
Cc1ccccc1NC(=O)C(=O)NNC(=O)COc1ccc2ccccc2c1,-,-,-,-,18.2,-,-,-
COc1cc(/C=N/NC(=O)c2ccncc2)ccc1OCC(=O)Nc1ccccc1,-,-,-,-,-,-,.,.
CC(=O)Nc1ccc(N2C(=O)c3cccc4c(O)ccc(c34)C2=O)cc1,-,-,-,-,-,-,.,.
CC(=O)c1ccc(OCCCC(=O)OCC(=O)Nc2ccc3[nH]c(=O)[nH]c3c2)cc1,-,-,-,-,-,-,.,.
CC1(C)Cc2c(C#N)c(N)n(-c3ccccc3)c(=S)c2CO1,.,-,.,.,-,-,.,.
COc1ccc(S(=O)(=O)N2CCCCCC2)cc1NC(=O)CN1C(=O)NC(C)(c2ccc(C)cc2)C1=O (stereo unspecified),-,-,-,-,-,-,.,.
CCCN(C(=O)COC(=O)c1[nH]c(C)c(C(=O)OC)c1C)c1c(N)n(Cc2ccccc2)c(=O)[nH]c1=O,-,-,-,-,-,-,.,.
COc1ccc(N2CCN(C(=O)CSc3ncnc4scc(-c5ccc(C)cc5)c34)CC2)cc1,-,-,-,-,25.9,-,18.9,-
N#Cc1ccsc1NC(=O)COC(=O)C1=NNC(=O)CC1,-,-,-,-,19,-,-,-
CCN(CC)CCOC(=O)c1ccc(N/C=C(/C#N)c2nc(-c3ccc(OC)cc3)cs2)cc1,-,-,-,-,60,-,-,-
CCOC(=O)C1(Cc2ccccc2C)CCCN(C(=O)c2ccc(OC)o2)C1 (stereo unspecified),-,-,-,-,26,-,-,-
CCCCc1ccc(Nc2nc(CCC)cc(=O)[nH]2)cc1,-,-,-,-,18,29,-,-
CCOc1ccc(CCNC(=O)CN2C(=O)CCSc3ccccc32)cc1OCC,-,-,-,-,-,-,.,.
COc1cc(NC(=O)COc2ccccc2[N+](=O)[O-])ccc1NC(=O)c1ccco1,-,-,-,-,19.8,-,19.2,-
N#Cc1ccc(CSc2nc(N)cc(=O)[nH]2)cc1,-,-,-,-,-,-,.,.
O=C(CC(NC(=O)c1ccccc1Cl)c1ccccc1)NCCc1ccc(Cl)cc1 (stereo unspecified),-,-,-,-,19,-,-,-
CCCC(=O)NC(c1cccs1)c1cc(Cl)c2cccnc2c1O (stereo unspecified),-,-,-,-,27,33,23,-
NC(=O)CC(NC(=O)Cc1ccc(Br)cc1)c1ccc(N2CCC(Cc3ccccc3)CC2)c([N+](=O)[O-])c1 (stereo unspecified),-,-,-,-,22.6,-,-,-
O=C1Nc2ccccc2N2CCCC12 (stereo unspecified),.,-,.,.,22,-,-,49
CC1CCc2c(sc(NC(=O)c3ccccc3C(=O)O)c2C#N)C1 (stereo unspecified),-,-,-,-,-,-,.,.
COc1cc(C(=O)Nc2cc(-c3ccccc3)[nH]n2)cc(OC)c1OC,-,-,-,-,20,-,17,-
CCCCC(=O)NC(c1ccc(N(CC)CC)cc1)c1ccc2cccnc2c1O (stereo unspecified),-,-,-,-,35,26,24,-
CCCCCN(C(=O)CCC(=O)OCC(=O)c1ccc(C(C)CC)cc1)c1c(N)n(CCCC)c(=O)[nH]c1=O (stereo unspecified),-,-,-,-,29,-,-,-
Cc1c(/C=N/NC(=O)CNc2ccccc2)c2ccccn2c1C(=O)c1ccc(Cl)cc1,-,-,-,-,21,-,-,-
SMILES,PAFAH1B3 inh,PP5 inh,PAFAH1B2 FP inh,PAFAH2 inh,PP1 counter,pPAFAH inh,PP1 confirm,PP5 inh counter
CC(C)c1ccc(/C=C2\SC(=O)N(CC(=O)NC3C=CS(=O)(=O)C3)C2=O)cc1 (stereo unspecified),-,-,-,-,28,-,33,-
O=C(Nc1ccc(N2CCCC2)cc1)c1ccccc1[N+](=O)[O-],-,-,-,-,19,-,-,-
Cc1cccc(C)c1NC(=O)CNC(=O)c1ccc(NS(=O)(=O)c2ccc3[nH]c(=O)[nH]c3c2)cc1,-,-,-,-,92.7,-,-,-
CCOC(=O)C1CCN(C(=O)c2ccc(S(=O)(=O)Nc3ccccc3OC)cc2)CC1,-,-,-,-,-,-,.,.
COc1ccc(-c2cc(=O)oc3cc(OCC(=O)NCC4CCC(C(=O)O)CC4)ccc23)cc1 (stereo unspecified),-,-,-,-,-,-,.,.
COc1ccc(CN2C(=O)Cc3c2nc(N)c2c(N)nc(N4CCOCC4)c(C#N)c32)cc1,-,-,-,-,17.6,-,-,14.5
CCOC(=O)c1[nH]nc(C(=O)c2ccc(Br)cc2)c1O,-,-,-,-,31,-,30,-
COc1ccc2[nH]c(=O)c(CN(Cc3cccs3)S(=O)(=O)c3cccc4nsnc34)cc2c1,-,-,-,-,-,-,.,.
c1ccc(CCNc2nc(-c3ccccn3)nc3ccccc23)cc1,-,-,-,-,29,-,50,-
Cc1nc(SC(C)C(=O)Nc2cccc(C(F)(F)F)c2)c2c(C)c(C(=O)O)sc2n1 (stereo unspecified),-,-,-,-,45,-,15,-
O=C(COC(=O)/C=C/c1ccc(F)cc1)Nc1nnc(-c2ccccc2)o1,-,-,-,-,18,-,28,-
CCC(=O)Nc1ccc(-c2ccc(NC(=O)CC)c(OC)c2)cc1OC,-,-,-,-,-,-,.,.
